Compound activity from PubChem BioAssay.
Tau fibril FP = inhibitors of human tau fibril formation; Potency, µM (doses to about 57.7 µM), hits mostly inhibitors; 280,000 compounds, 0.39% hits; K18 P301L tau heparin fibrillization, Alexa594 FP, 6 h; note: nearly all actives have a fitted effect of over 55% in size
Target sequence (P10636 561-689 P618L limits assumed): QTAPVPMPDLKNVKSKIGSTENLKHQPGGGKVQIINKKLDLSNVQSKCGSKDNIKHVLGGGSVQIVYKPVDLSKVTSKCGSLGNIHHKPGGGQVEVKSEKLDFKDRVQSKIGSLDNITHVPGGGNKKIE
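K18 P301L tau (15 uM unlabeled/0.24 uM Alexa 594-labeled, final) + compound + heparin 20 uM final; 100 mM NaOAc pH 7; 6 hr 37 C; ThT 30 uM final added, 1 hr RT; FP ex 555/em 632 nm.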
Sfp inh = Sfp phosphopantetheinyl transferase inhibition. Biochemical Sfp PPTase activity, qHTS. Potency, µM, most hits filed as inhibitors. Q9F4F7. 310,000 compounds, 3.5% hits. AID 1490;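 note: the enzyme is Sfp with the accession as filed and its product quenches rhodamine fluorescence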
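Reaction rates are the 30-min fluorescence difference (ex 525, em 598 nm) in wells containing 15 nM Sfp, 5 uM rhodamine-CoA and 12.5 uM BHQ-2-YbbR at pH 7.6 with 10 mM MgCl2.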
JMJD2E inh = JMJD2E (human) inhibition. B2RXH2. JMJD2E catalytic domain, FDH-coupled NADH fluorescence (FDH is formaldehyde dehydrogenase). Potency, µM (series often up to 57.1 µM), usual class: inhibitors. 230,000 compounds, 1.6% hits. AID 2147; active = well fitted inhibition curve with a large enough effect, not every such curve was filed as active; inconclusive = small, poorly fitted or top-dose-only effect, or another doubt; inactive = no such curve, though single readings can be large or run the other way; note: nearly all actives have a fitted effect of over 50% in size
Target sequence (B2RXH2 1-337 limits assumed): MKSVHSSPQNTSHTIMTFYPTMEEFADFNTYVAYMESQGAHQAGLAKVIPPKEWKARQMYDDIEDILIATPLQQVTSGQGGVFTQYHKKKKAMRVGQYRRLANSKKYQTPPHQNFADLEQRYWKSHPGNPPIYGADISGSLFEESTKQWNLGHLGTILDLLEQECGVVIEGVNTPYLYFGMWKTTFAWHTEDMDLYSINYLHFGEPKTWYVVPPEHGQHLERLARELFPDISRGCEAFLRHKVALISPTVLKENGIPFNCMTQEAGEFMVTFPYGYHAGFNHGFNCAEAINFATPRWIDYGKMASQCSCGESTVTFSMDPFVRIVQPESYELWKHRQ
FBPA coupling cs = counter-screen for Giardia aldolase inhibitors: coupling enzyme system; activity change, negative = inhibition, % at 58.2 µM, hits read low; coupling enzyme system counterscreen, AmpLite Red fluorescence; 290,000 compounds, 0.67% hits; in the data active = activity change below about -30%
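Coupling enzymes only (glyceraldehyde-3-phosphate) + compound, at 57.5 uM final, 10 min RT; add substrate/coupling/AmpLite Red mix, 20 min RT; fluorescence ex 525/em 598 nm. Actives flag coupling-system interference.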
Tau fibril ThT = blocks human tau fibril formation measured by thioflavin T. P10636. recombinant tau K18 P301L, heparin-induced fibrillization, ThT fluorescence. Potency, µM (series often up to 57.4 µM), most hits filed as inhibitors. 270,000 compounds, 2.1% hits; note: nearly all actives have a fitted effect of over 55% in size
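K18 P301L tau (15 uM + 0.24 uM Alexa 594-tagged), heparin 20 uM, NaOAc pH 7, 6 h 37 C; ThT 30 uM, 1 h RT, ex 450/em 510 nm.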
Tau fluor counter = counter-screen for tau fibril formation inhibitors; Potency, µM (series often up to 57.7 µM); 280,000 compounds, 0.93% hits; tau K18 P301L Alexa594 fluorescence, heparin fibrillization; note: nearly all actives have a fitted effect of over 55% in size
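Human tau K18 P301L (15 uM unlabeled, 0.24 uM Alexa 594-labeled) in 100 mM sodium acetate pH 7 with 20 uM heparin, 6 hr at 37 C. ThT 30 uM added, 1 hr ambient; Alexa 594 FP and total fluorescence read at 555/632 nm.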
Large screens that a line does not name were inactive; ! = not confirmed by another sample. Most compounds without a hit are left out; they make up all but 5.3% or so of the library. Unless noted, calls come from the whole dose curve; as a rule, active = well fitted curve in the direction sought with a large enough effect; inconclusive = small, poorly fitted or top-dose-only effect, or another doubt; inactive = no such curve, though single readings can be large; an effect the other way counts as inactive or inconclusive.

COc1ccc([C@H]2CC(=O)c3c(O)cc(O)cc3O2)cc1O	none
CCn1ncc(C2=NOC(C(=O)NCc3ccc(OC)cc3)C2)c1C (centres undefined)	none
CCc1ccc(NC(=O)Nc2ccccc2OCc2cc(=O)n3ccccc3n2)cc1	none (no result: Sfp inh, JMJD2E inh, FBPA coupling cs)
COc1ccc(C2C(C(=O)OCC3CCCO3)=C(C)NC3=C2C(=O)CC(c2ccco2)C3)cc1O (centres undefined)	Sfp inh 56µM
COc1cc(OC)c(C2CC(=O)N3CN(c4ccc(C)cc4)CSC3=C2C#N)cc1OC (centres undefined)	Tau fibril FP inconclusive, Sfp inh 5µM, JMJD2E inh inconclusive, FBPA coupling cs -31, Tau fibril ThT 28µM
Cc1ccc(C(C2C(=O)CC(C)(C)CC2=O)C2C(=O)CC(C)(C)CC2=O)s1	Sfp inh 50.1µM
Cc1cc(C)n(CC(O)Cn2c3ccccc3c3ccccc32)n1 (centres undefined)	Sfp inh 50µM
CSc1ccc(S(=O)(=O)Nc2ccc(S(=O)(=O)Nc3ccc(C)cc3)cc2)cc1	Tau fibril FP inconclusive, Tau fluor counter inconclusive
COc1ccc(CCNc2ncnc3c2c(-c2ccccc2)cn3-c2ccc(Cl)cc2)cc1OC	none (no result: Sfp inh, JMJD2E inh, FBPA coupling cs)
Cc1ccc(S(=O)(=O)Nc2ccccc2-c2ccccc2NS(=O)(=O)c2ccc(C)cc2)cc1	Tau fibril ThT inconclusive
COc1cc([C@@H]2c3cc4c(cc3[C@@H](O[C@@H]3O[C@H]5CO[C@@H](C)O[C@@H]5[C@@H](O)[C@H]3O)[C@@H]3COC(=O)[C@@H]23)OCO4)cc(OC)c1O	Sfp inh 89µM, FBPA coupling cs -49
C[C@H](O)CN(C)C	none (no result: Tau fibril FP, JMJD2E inh, FBPA coupling cs, Tau fibril ThT, Tau fluor counter)
Cc1nc2c(O)cccc2cc1CO	Sfp inh 71µM, FBPA coupling cs -37
Cc1cc(C(=O)COC(=O)c2ccccc2Br)c(C)n1CC1CCCO1 (centres undefined)	none
CN1CCN(C(c2ccccn2)c2cc(Cl)c3cccnc3c2O)CC1 (centres undefined)	Sfp inh 32µM, JMJD2E inh 25µM, Tau fibril ThT inconclusive
COc1ccccc1N1CCN(C(c2cc3cc(C)ccc3[nH]c2=O)c2nnnn2C2CCCC2)CC1 (centres undefined)	Sfp inh inconclusive
NC(=NCCCCCCN=C(N)/N=C(\N)Nc1ccc(Cl)cc1)/N=C(\N)Nc1ccc(Cl)cc1	Tau fibril FP inconclusive, Sfp inh 28µM!, Tau fibril ThT inconclusive, Tau fluor counter inconclusive
CCNc1ncc2nc(-c3ccccc3)c(=O)n(C[C@H]3CCCO3)c2n1	none (no result: Tau fibril FP, JMJD2E inh, Tau fibril ThT, Tau fluor counter)
O=C(COc1ccc(Cl)cc1Cl)OCC(=O)N1CCCc2ccccc21	Tau fibril ThT inconclusive
COc1ccc(Cl)cc1N=Nc1ncc[nH]1	Tau fibril ThT 13µM
COc1ccc(CC(N)C(=O)N[C@H]2[C@@H](O)[C@H](n3cnc4c(N(C)C)ncnc43)O[C@@H]2CO)cc1 (some centres undefined)	none (no result: JMJD2E inh)
Cc1c2cnn(CC(=O)NCCc3ccccc3)c(=O)c2c(C)n1Cc1ccccc1Cl	none (no result: Sfp inh, JMJD2E inh, FBPA coupling cs)
CC1(OC(=O)c2ccc(Cl)nc2)C(=O)C=C2C=C3CCCN3C=C2C1=O (centres undefined)	Tau fibril FP inconclusive, Sfp inh inconclusive, JMJD2E inh 5.6µM, Tau fibril ThT 5µM
Cc1ccc(-c2c(C#N)c(N)nc3c2CCCCC3)o1	Sfp inh 50µM, JMJD2E inh inconclusive
Cc1ccc(C2=Nc3ccccc3SC(c3cccc([N+](=O)[O-])c3)C2)cc1 (centres undefined)	Sfp inh 8.9µM, JMJD2E inh inconclusive, Tau fibril ThT inconclusive
O=C(Nc1ccc(C(=O)N2CCN(c3ccccc3F)CC2)cc1)c1nsc2ccccc12	none (no result: Sfp inh, JMJD2E inh, FBPA coupling cs)
CC(C)CCNC(=O)c1c[nH]c2ccc(S(=O)(=O)Nc3cccc(C(F)(F)F)c3)cc2c1=O	Tau fibril FP 14.1µM, Tau fluor counter inconclusive (no result: Sfp inh, JMJD2E inh, FBPA coupling cs)
CCOC(=O)c1cc(C#N)c(=S)[nH]c1C	Tau fibril FP inconclusive, Sfp inh inconclusive
CN(C)c1ccc(C(c2nnnn2C(C)(C)C)N2CCc3ccccc3C2)cc1 (centres undefined)	Tau fibril ThT inconclusive
O=C(COc1cccnc1[N+](=O)[O-])c1ccc(Cl)s1	Tau fibril FP 10µM, Sfp inh 2µM, JMJD2E inh 14µM, Tau fibril ThT 5µM, Tau fluor counter inconclusive
CCOc1ccc(NC(=S)Nc2ccc(F)cc2)cc1	none (no result: Tau fibril FP, JMJD2E inh, Tau fibril ThT, Tau fluor counter)
O=C(CCc1ccccc1)NC(=S)Nc1ccccc1[N+](=O)[O-]	none (no result: Tau fibril FP, JMJD2E inh, Tau fibril ThT, Tau fluor counter)
